Assay outcomes as filed in PubChem BioAssay.
Shown is part of a subset that was picked to be rich in hits.
Pf Dd2 inh: blocks in vitro growth of P. falciparum Dd2. P. falciparum Dd2 growth, SYBR Green, 72 h. Potency, µM (titrated, usually from 28.9 µM), without a hit: at the top dose activity, negative = inhibition, most hits filed as inhibitors. 120,000 tested, 4.3% active. AID 1347417; active means well fitted inhibition curve with a large enough effect;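 further: plate controls were DMSO vehicle for no effect and reference drug for full effect; nearly all actives have a fitted effect of over 65% in size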
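Infected erythrocytes (Dd2, 0.3% parasitemia, 2.5% hematocrit final) are added to compound in RPMI-1640/Albumax II medium, grown 72 h at 37C in low oxygen, then lysed with saponin/Triton-X containing SYBR Green and read by fluorescence.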
Numbers without * were called inactive; i = inactive; [ ] = remark or other dose. Potency means the concentration at half of the fitted maximal effect.

SMILES	Pf Dd2 inh
Cc1ccc(O)c(C(CC(=O)NCC2(c3ccccc3)CCCC2)c2ccccc2)c1 (centres undefined)	10µM*
Cc1noc(C)c1CC(=O)N1[C@@H]2CC[C@H]1CC(NC(=O)c1ccncc1)C2 (some centres undefined)	8.7%
CC#CCn1cc2c3c(cccc31)[C@H](CC(C)C)N[C@H](C(=O)N1CCOCC1)C2	i
CCN1c2cc(C(=O)Nc3cccc(SC)c3)ccc2C(=O)N2CCCCCC21 (centres undefined)	6.31µM*
O=C1N(Cc2ccc(F)cc2)CCCC12CCN(CC1CCCC1)C2 (centres undefined)	3.98µM*
CCn1cc(S(=O)(=O)N2C[C@@H](Oc3cccnc3)C[C@H]2C(=O)NC)cn1	9.9%
CC(=O)N1CCC(NC[C@@H]2C=C(C)[C@H](Cc3nc4ccc(C)cc4[nH]3)C[C@H]2C(C)C)CC1	11.2µM*
COc1cc(CN2CCC3(CC2)CN(c2ccncn2)CC3CO)ccc1F (centres undefined)	-13.4%
COc1ccc(OC)c(S(=O)(=O)N2C[C@@H](Oc3cccnc3)C[C@H]2C(N)=O)c1	10.5%
COc1ccccc1N1CCN(CC[C@H]2CN(C(=O)N3CCOCC3)CC[C@H]2CC(=O)O)CC1	i
Cc1ccn2c(C(=O)N3CCC4(CC3)Nc3ccccc3NC4=O)nnc2n1	-37.5%
COc1ccc(C(=O)N2CCn3c(nn(-c4ccc(Cl)cc4)c3=O)C2)cc1	11.7%
O=C1NCN(Cc2ccc(Cl)cc2)C12CCN([S+](=O)([O-])c1ccccc1)CC2	9.0%
O=C(NC1CCCCCCC1)C1CCCN(C2CCN(Cc3ccncc3)CC2)C1 (centres undefined)	12.6µM*
CCS(=O)(=O)c1ncc(N(Cc2ccccc2)Cc2ccco2)c(C(=O)Nc2ccccc2C)n1	-15.7%
CCCCCNc1ncnc2c1CN(c1ccccc1)C(=O)N(C)C2	-5.4%[44.1 µM]
CCN1CCN(CC(O)COc2cccc(CNCc3cnn(CC)c3)c2)CC1 (centres undefined)	0.4%
CCOc1ccccc1CN1CCc2n[nH]c(=O)n2CC1	i
C[S+](=O)([O-])Nc1cccc(Nc2cnc3ccc(-c4ccccc4)nn23)c1	12.6µM*
COc1ccc(CNC(=O)c2c(Nc3ccc(OC)cc3OC)sc(C(=O)c3ccc(Cl)cc3)c2N)cc1	i
Cc1cccc(N2CCN(C(=O)c3ccc4c(c3)N(C)C3CCCCCN3C4=O)CC2)c1 (centres undefined)	8.91µM*
Cc1nc(CN2Cc3nc(Nc4ccc(C(F)(F)F)cc4)ccc3OCC2=O)cs1	11.2µM*
CC(C)C(=O)N1Cc2ccccc2CC2(CCCCN2Cc2cccnc2)C1 (centres undefined)	12.6µM*
CC(C)[C@@H]1CN(C(=O)c2scc3c2CCCC3)C[C@H]1NS(C)(=O)=O	-6.8%
COc1ccc(NC(=O)N2CCCC(Cn3cnc4cccnc43)C2)c(OC)c1 (centres undefined)	-22.3%
SMILES	Pf Dd2 inh
COc1cc2c(cc1OC)C(COc1cc(C)cc(C)c1)N(C(=O)c1ccc(S(=O)(=O)N3CCCC3)cc1)CC2 (centres undefined)	3.16µM*
CS(=O)(=O)N1CCC(CC(=O)Nc2ccccc2)C1 (centres undefined)	i
O=S(=O)(c1ccccc1)c1nc(-c2cccs2)oc1SCc1ccc(F)cc1	3.1%
CC(=O)NC[C@H]1OC[C@@H](NC2CCC2)[C@@H]1O	-8.2%[44.1 µM]
Cc1ccccc1C(=O)Nc1sc2c(c1C(=O)O)CCC(C(C)(C)C)C2 (centres undefined)	-27.1%
CCOc1ccccc1CN1CCN(S(=O)(=O)c2ccccc2)CC1	11.9%
CCCC1(CO)CCCN(C(=O)CCn2ccc(=O)[nH]c2=O)C1 (centres undefined)	-18.5%
CN1c2cc(C(=O)NCCc3ccccc3)ccc2C(=O)N2CCCC21 (centres undefined)	-4.6%
O=C(Cc1ccc(Cl)cc1)N1CCC(n2cc(-c3nc(-c4ccccc4)no3)nn2)CC1	2µM*
Cc1ccc(Cn2c(C(=O)Nc3cccc(Cl)c3)cc3sccc32)cc1	-24.4%
Cc1nc(C)n(CCNC(=O)c2cnc(-c3cccnc3)nc2)n1	20.2%
O=C(N[C@H]1C[C@@H]2C(=O)N[C@H]3CCN(C(=O)C4CCCC4)[C@@H]3C(=O)N2C1)c1cccs1	-10.0%[44.1 µM]
CCCNC(=O)C1CCC(Cn2c(=O)c3sccc3n(Cc3ccccc3C)c2=O)CC1 (centres undefined)	-5.8%
COc1ccc(CNC(=O)CC[C@]23CC[C@](C)(O)C[C@H]2C(C)(C)C[C@@H]3NCc2ccccn2)cc1	7.94µM*
Cc1ccc(-c2ccc3nnc(CNC(=O)c4ccoc4)n3n2)cc1C	-5.6%
CCN(CC)C(=O)CC[C@@H]1CNC(=O)[C@@H]2C[C@H](NC(=O)Nc3ccsc3)CN12	-23.4%[44.1 µM]
C1CC(c2noc(C34CC5CC(CC(C5)C3)C4)n2)CO1 (centres undefined)	-19.2%
Cc1ccc(Cn2cc(-c3ccncc3)cc2C(=O)O)cc1	i
CN1c2cc(C(=O)Nc3ccc(F)cc3)ccc2C(=O)N2CCCCCC21 (centres undefined)	i
Cc1cc(C)c(CNC(=O)c2nc(-c3ccccc3)cc3c2ccn3C(C)C)c(=O)[nH]1	i
Cc1ccccc1NC(=O)c1c(C)oc2ccc(O)c(CN(C)Cc3ccccc3)c12	1.12µM*
Cc1nn(-c2ccc(C(C)C)cc2)c(C)c1[C@@H]1C=C[C@@H](NC(=O)Nc2ccc(Cl)cc2)C1	-2.6%
Cc1ccc(C(=O)N2C[C@@H](F)C[C@H]2C(=O)N2CCCCC2)c(C)c1	16.4%
COc1ccc(CN2CCC3(CCC(=O)N(Cc4ccncc4)C3)CC2)c(F)c1	-7.8%
COc1ccc2[nH]c3c(c2c1)CCNC31CCN(C(=O)C(C)C)CC1	i
SMILES	Pf Dd2 inh
COc1ccc(Cn2c(C3CCN(C(=O)Cc4cccs4)CC3)n[nH]c2=O)cc1	19.1%
Cc1ccc(-c2cc3c(n2-c2ccccc2F)CC(C)(C)CC3=O)cc1	-4.2%
Cc1ccn2c(=O)c(C(=O)NCc3ccccc3Cl)c(O)nc2c1	37.6%
CC(=O)N1CCC(Cc2ncc(C)n2C(C)C)C1 (centres undefined)	3.3%
COc1ccc(C(C(=O)O)N2CCCN(c3ncccn3)CC2)c(OC)n1 (centres undefined)	3.9%
Cn1ccnc1CN1CCN(CC2(O)CCNC2)CC1 (centres undefined)	-11.3%
COc1ccc(C(=O)N2CCC3(CC2)NC(=O)N(Cc2ccc(C)cc2)C3=O)cc1	i
Cn1cc(CN[C@@H]2C[C@H](CO)[C@@H](O)[C@H]2O)c2ccccc21	-24.9%[44.1 µM]
COCCNC(=O)[C@@H]1C[C@H](Oc2cccnc2)CN1C(=O)c1ccc(OC)c(F)c1	19.9%
COc1ccc(-c2nn3c(=O)cc(CN4CCN(S(=O)(=O)c5ccc(C)cc5)CC4)nc3s2)cc1	11.2µM*
CC(=O)N1CCc2cc(Br)cc(S(=O)(=O)N3CCC(C(=O)N(C)c4cc(C)ccc4C)CC3)c21	-9.3%
CC1=C[C@@H](CNS(=O)(=O)c2cccc(C#N)c2)[C@H](C(C)C)C[C@H]1CC(=O)Nc1ccccn1	-20.7%
O=C(c1ccncc1)N1CC[C@H]2COC(=O)N2c2cc(F)ccc2C1	18.1%[44.1 µM]
CCN(CC)C1CCOC2(CCN(C(=O)c3cccnc3C)CC2)C1 (centres undefined)	-12.2%
O=C(Cn1cccc1-c1nc(-c2ccc(F)cc2)no1)Nc1cccc(F)c1	-4.0%
CC(=O)N1CCC2(CC1)CC(=O)N(c1ccccc1)c1ccccc1O2	-8.5%
